Measurements from PubChem BioAssay (EPA / NIEHS).
Active and inactive are the calls of the source. Rule for the calls: active = hit-call score of the fitted dose curve at least 0.9, where 1 is the maximum; inactive = score below 0.9.

Columns and labels:
[1] = ATG_CRE_CIS: Attagene CIS-FACTORIAL HepG2 Assay for human cAMP Responsive Element (CRE) binding protein 3 (AID 2282926); settings: HepG2 CRE cis-reporter, Attagene multiplexed mRNA; actives raise or lower the signal
Method in brief: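 Endogenous transcription factor activity read via CRE-regulated reporter transcripts in transfected HepG2 cells. After 24 h exposure, RNA was reverse-transcribed, amplified, fluorescently labelled and sized by capillary electrophoresis; gain or loss fitted against DMSO.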

[2] = biological target: CCAAT/enhancer-binding protein beta (Homo sapiens) (UniProt P17676); assay: ATG_C_EBP_CIS: Attagene CIS-FACTORIAL HepG2 Assay for human CCAAT/Enhancer Binding Protein (C/EBP) beta (AID 2282927); settings: HepG2 Attagene cis-factorial transcription factor reporter; actives raise or lower the signal
Method in brief: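 HepG2 transiently transfected with multiplexed reporter units under cis-regulatory promoters reporting endogenous C/EBPb activity. After 24 h exposure, reporter mRNA assayed by RT-PCR, fluorescent labelling, HpaI digestion and capillary electrophoresis; bidirectional fitting versus DMSO.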

[3] = ATG_AP_1_CIS: Attagene CIS-FACTORIAL HepG2 Assay for human Activator Protein 1 (AP-1) (AID 2282931); settings: HepG2 Attagene cis-factorial AP-1 reporter mRNA; actives raise or lower the signal
Method in brief: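 After 24 h incubation with test chemical, RNA from transfected HepG2 cells was reverse-transcribed, amplified, fluorescently labelled and digested before capillary electrophoresis. Reporters were driven by cis-regulatory promoters; activity fitted bidirectionally versus DMSO.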

[4] = ATG_AP_2_CIS: Attagene CIS-FACTORIAL HepG2 Assay for human Activator Protein 2 (AP-2) (AID 2282932); settings: HepG2 AP-2 cis-reporter, Attagene transcription factor profiling; actives raise or lower the signal
Method in brief: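 Liver-derived HepG2 line, cis-reporter system measuring endogenous factors; 24 h dosing; reporter mRNA detected by fluorescent RT-PCR and capillary electrophoresis.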

[5] = ATG_BRE_CIS: Attagene CIS-FACTORIAL HepG2 Assay for human Bone Morphogenetic Protein (BMP) Response Element (BRE) (AID 2282933); settings: HepG2 BMP response element reporter, Attagene transcription factor profiling; actives raise or lower the signal
Method in brief: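 A HepG2 multiplex reporter system measured inducible reporter mRNA 24 h post-dosing. Detection: RT-PCR, 6-FAM primer extension, HpaI digestion, capillary electrophoresis. Activity fitted bidirectionally relative to DMSO.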

[6] = ATG_E_Box_CIS: Attagene CIS-FACTORIAL HepG2 Assay for human Enhancer Box (E-box) (AID 2282936); settings: HepG2 E-box cis-reporter transcription, actives raise or lower the signal
Method in brief: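 In this cell-based setup, HepG2 cells bearing transfected promoter-driven reporter units were exposed to chemicals for 24 h; reporter transcripts were amplified, 6-FAM-labelled, cut with HpaI and sized by capillary electrophoresis.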

[7] = ATG_M_61_CIS: Attagene CIS-FACTORIAL HepG2 Assay for M61 Transcription Factor (Internal Marker) (AID 2282937); settings: HepG2 Attagene CIS-FACTORIAL M61 internal marker reporter; actives raise or lower the signal
Method in brief: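 Using transiently transfected HepG2 liver cells, reporter transcript levels were assessed 24 h post-dosing by RT-PCR and capillary electrophoresis. Changes in either direction were fitted relative to DMSO controls.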

[8] = ATG_EGR_CIS: Attagene CIS-FACTORIAL HepG2 Assay for human Early Growth Response 1 (EGR1) (AID 2282938); settings: HepG2 Attagene CIS-FACTORIAL EGR reporter mRNA; actives raise or lower the signal
Method in brief: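 Fluorescent capillary-electrophoresis signal of reporter cDNA fragments serves as read-out. HepG2 cells bear transiently transfected cis-promoter reporter units and are exposed 24 h; gain- or loss-of-signal is fitted against DMSO.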

[9] = ATG_Ets_CIS: Attagene CIS-FACTORIAL HepG2 Assay for human Erythroblast Transformation Specific (ETS) (AID 2282941); settings: HepG2 ETS cis-reporter transcription, actives raise or lower the signal
Method in brief: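 Multiplexed reporter transcript profiling: HepG2, 24 h treatment, total RNA to cDNA, PCR, 6-FAM labelling, HpaI cut, capillary electrophoresis. Gain- or loss-of-signal fitted against DMSO.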

[10] = ATG_FoxO_CIS: Attagene CIS-FACTORIAL HepG2 Assay for human Forkhead box O (FoxO) (AID 2282943); settings: HepG2 Attagene cis-reporter, FoxO element, mRNA; actives raise or lower the signal
Method in brief: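 HepG2 cells transiently transfected with cis-element-driven reporter units report endogenous FoxO activity. After 24 h chemical exposure, reporter mRNA quantified by RT-PCR, fluorescent labeling, HpaI digestion and capillary electrophoresis; bidirectional fit versus DMSO.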

[11] = ATG_GATA_CIS: Attagene CIS-FACTORIAL HepG2 Assay for human GATA Binding Protein (AID 2282944); settings: HepG2 GATA cis-element reporter, Attagene multiplex mRNA; actives raise or lower the signal
Method in brief: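 Transfected cis-reporter HepG2 cells were treated with chemicals for 24 hours. Total RNA was then converted to cDNA, amplified with reporter-specific primers and analysed by fluorescent capillary electrophoresis, using DMSO-treated wells as baseline.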

[12] = ATG_M_32_CIS: Attagene CIS-FACTORIAL HepG2 Assay for M32 Transcription Factor (Internal Marker) (AID 2282949); settings: HepG2 Attagene cis-factorial M32 reporter, mRNA; actives raise or lower the signal;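 note: background control marker of the multiplexed CIS panel rather than a real target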
Method in brief: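 HepG2 transfectants (cis-regulated reporter transcription units) dosed 24 h. Reporter mRNA by RT-PCR plus CE, analysed as gain or loss relative to DMSO.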

[13] = ATG_M_06_CIS: Attagene CIS-FACTORIAL HepG2 Assay for M06 Transcription Factor (Internal Marker) (AID 2282950); settings: HepG2 Attagene CIS-FACTORIAL M06 internal marker reporter; actives raise or lower the signal
Method in brief: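 Cells (HepG2, transiently carrying cis-driven reporter units) receive chemical for 24 h before RNA isolation. Reporter cDNA is PCR-amplified, FAM-labelled by primer extension, HpaI-digested and sized on a capillary analyser.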

[14] = ATG_MRE_CIS: Attagene CIS-FACTORIAL HepG2 Assay for human Metal Responsive Element (MRE) (AID 2282954); settings: HepG2 MRE cis-reporter transcription, Attagene multiplex; actives raise or lower the signal
Method in brief: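 Measured here is mRNA induction from an MRE cis-element reporter in HepG2 after 24 h, quantified by fluorescence of labelled RT-PCR products on capillary electrophoresis; gain- and loss-of-signal fits use DMSO as baseline.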

[15] = biological target: Paired box protein Pax-6 (Homo sapiens) (UniProt P26367); assay: ATG_Pax6_CIS: Attagene CIS-FACTORIAL HepG2 Assay for human Paired Box 6 (PAX6) (AID 2282956); settings: HepG2 CIS-FACTORIAL PAX6 reporter transcription, RNA readout; actives raise or lower the signal
Method in brief: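 Values derive from bidirectional curve fitting of reporter mRNA signal relative to DMSO. HepG2 cells bearing transfected cis-regulated MRTUs were exposed for 24 h; transcripts were read by RT-PCR and capillary electrophoresis.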

[16] = ATG_PXRE_CIS: Attagene CIS-FACTORIAL HepG2 Assay for human Pregnane X Receptor Element (PXRE) (AID 2282957); settings: HepG2 Attagene CIS-FACTORIAL PXRE reporter, mRNA; actives raise or lower the signal
Method in brief: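 Reporter transcripts under endogenous PXR-responsive cis-regulation quantified from total RNA of transfected HepG2 cells 24 h post-dosing, via RT-PCR with fluorescent primer extension and capillary electrophoresis. Gain or loss of signal fitted against DMSO baseline.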

[17] = biological target: Transcription factor Sp1 (Homo sapiens) (UniProt P08047); assay: ATG_Sp1_CIS: Attagene CIS-FACTORIAL HepG2 Assay for human Specificity Protein 1 (Sp1) (AID 2282961); settings: HepG2 Sp1 cis-reporter transcription, actives raise or lower the signal
Method in brief: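 After transient transfection of HepG2 cells with cis-promoter reporter units and 24 h chemical treatment, reporter transcripts were quantified by RT-PCR and capillary electrophoresis fluorescence. Gain- and loss-of-signal fitted against DMSO.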

[18] = ATG_SREBP_CIS: Attagene CIS-FACTORIAL HepG2 Assay for human Sterol Regulatory Element Binding (SREBP) (AID 2282962); settings: HepG2 Attagene cis-factorial SREBP reporter, mRNA; actives raise or lower the signal
Method in brief: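 Values derive from bidirectional curve fitting with DMSO as baseline. The underlying measurement is reporter mRNA from cis-element-regulated units in transiently transfected HepG2, quantified by RT-PCR and capillary electrophoresis after 24 h exposure.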

[19] = biological target: Signal transducer and activator of transcription 3 (Homo sapiens) (UniProt P40763); assay: ATG_STAT3_CIS: Attagene CIS-FACTORIAL HepG2 Assay for human Signal Transducer and Activator of Transcription 3 (STAT3) (AID 2282963); settings: HepG2, Attagene cis-factorial STAT3 reporter transcription; actives raise or lower the signal
Method in brief: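 Fluorescence intensity of 6-FAM-labelled reporter fragments, separated by capillary electrophoresis after RT-PCR, gave the signal. Cells were HepG2 transfected with cis-element reporter units and treated 24 h; fitting was bidirectional relative to DMSO.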

[20] = ATG_TAL_CIS: Attagene CIS-FACTORIAL HepG2 Assay for human TAL Basal Promoter (AID 2282966); settings: HepG2 Attagene cis-factorial TAL promoter reporter; actives raise or lower the signal;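 note: background control endpoint measuring basal TAL promoter reporter mRNA not a specific factor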
Method in brief: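 Background-control endpoint: basal TAL promoter reporter transcripts in transiently transfected HepG2, measured 24 h after dosing. Read-out by RT-PCR with fluorescent primer extension and capillary electrophoresis; gain or loss of signal fitted relative to DMSO.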

Measured: AC50

Sequence of CCAAT/enhancer-binding protein beta (Homo sapiens) (P17676 whole entry, looked up): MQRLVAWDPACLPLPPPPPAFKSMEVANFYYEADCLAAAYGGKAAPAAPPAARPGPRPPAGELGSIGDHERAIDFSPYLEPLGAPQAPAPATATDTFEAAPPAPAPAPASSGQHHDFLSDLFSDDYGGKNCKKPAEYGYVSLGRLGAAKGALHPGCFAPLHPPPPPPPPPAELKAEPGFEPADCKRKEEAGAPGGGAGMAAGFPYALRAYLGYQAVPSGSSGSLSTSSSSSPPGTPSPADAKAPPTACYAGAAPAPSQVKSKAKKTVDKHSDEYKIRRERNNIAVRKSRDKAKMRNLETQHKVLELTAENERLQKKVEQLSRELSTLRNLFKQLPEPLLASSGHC
Sequence of Transcription factor Sp1 (Homo sapiens) (P08047 whole entry, looked up): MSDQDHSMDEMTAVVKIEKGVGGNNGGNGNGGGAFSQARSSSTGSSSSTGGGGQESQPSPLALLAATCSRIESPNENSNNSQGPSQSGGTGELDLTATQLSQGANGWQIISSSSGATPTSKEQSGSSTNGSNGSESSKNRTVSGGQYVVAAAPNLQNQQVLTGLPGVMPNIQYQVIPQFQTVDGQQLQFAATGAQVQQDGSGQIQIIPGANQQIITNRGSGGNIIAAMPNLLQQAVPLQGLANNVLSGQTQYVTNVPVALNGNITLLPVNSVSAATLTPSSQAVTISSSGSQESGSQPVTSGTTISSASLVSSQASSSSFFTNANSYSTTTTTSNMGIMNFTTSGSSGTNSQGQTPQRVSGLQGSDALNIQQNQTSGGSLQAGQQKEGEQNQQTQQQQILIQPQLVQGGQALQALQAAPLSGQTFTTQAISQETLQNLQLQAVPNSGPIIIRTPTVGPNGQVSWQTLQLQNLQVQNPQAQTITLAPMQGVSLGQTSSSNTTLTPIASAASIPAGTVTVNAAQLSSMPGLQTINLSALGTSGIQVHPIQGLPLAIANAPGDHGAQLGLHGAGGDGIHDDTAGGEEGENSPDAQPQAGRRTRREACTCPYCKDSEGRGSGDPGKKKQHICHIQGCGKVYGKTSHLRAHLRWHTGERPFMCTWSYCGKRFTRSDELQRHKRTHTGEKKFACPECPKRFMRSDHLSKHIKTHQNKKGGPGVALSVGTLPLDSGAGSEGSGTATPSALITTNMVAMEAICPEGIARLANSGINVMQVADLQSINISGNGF
Sequence of Paired box protein Pax-6 (Homo sapiens) (P26367 whole entry, looked up): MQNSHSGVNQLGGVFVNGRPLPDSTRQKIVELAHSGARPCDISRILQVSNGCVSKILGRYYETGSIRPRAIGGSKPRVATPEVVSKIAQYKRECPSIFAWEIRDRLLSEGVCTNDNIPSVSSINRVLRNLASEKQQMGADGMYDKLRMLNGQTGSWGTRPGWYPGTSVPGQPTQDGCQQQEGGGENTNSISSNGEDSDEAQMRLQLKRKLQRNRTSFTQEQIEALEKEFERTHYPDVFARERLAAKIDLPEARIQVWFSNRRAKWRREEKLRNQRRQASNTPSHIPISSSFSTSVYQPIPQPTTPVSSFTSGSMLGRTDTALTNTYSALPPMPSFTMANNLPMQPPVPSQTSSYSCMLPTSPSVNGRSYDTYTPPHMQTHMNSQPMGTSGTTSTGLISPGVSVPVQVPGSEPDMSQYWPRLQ
Sequence of Signal transducer and activator of transcription 3 (Homo sapiens) (P40763 whole entry, looked up, the tested form may be a part): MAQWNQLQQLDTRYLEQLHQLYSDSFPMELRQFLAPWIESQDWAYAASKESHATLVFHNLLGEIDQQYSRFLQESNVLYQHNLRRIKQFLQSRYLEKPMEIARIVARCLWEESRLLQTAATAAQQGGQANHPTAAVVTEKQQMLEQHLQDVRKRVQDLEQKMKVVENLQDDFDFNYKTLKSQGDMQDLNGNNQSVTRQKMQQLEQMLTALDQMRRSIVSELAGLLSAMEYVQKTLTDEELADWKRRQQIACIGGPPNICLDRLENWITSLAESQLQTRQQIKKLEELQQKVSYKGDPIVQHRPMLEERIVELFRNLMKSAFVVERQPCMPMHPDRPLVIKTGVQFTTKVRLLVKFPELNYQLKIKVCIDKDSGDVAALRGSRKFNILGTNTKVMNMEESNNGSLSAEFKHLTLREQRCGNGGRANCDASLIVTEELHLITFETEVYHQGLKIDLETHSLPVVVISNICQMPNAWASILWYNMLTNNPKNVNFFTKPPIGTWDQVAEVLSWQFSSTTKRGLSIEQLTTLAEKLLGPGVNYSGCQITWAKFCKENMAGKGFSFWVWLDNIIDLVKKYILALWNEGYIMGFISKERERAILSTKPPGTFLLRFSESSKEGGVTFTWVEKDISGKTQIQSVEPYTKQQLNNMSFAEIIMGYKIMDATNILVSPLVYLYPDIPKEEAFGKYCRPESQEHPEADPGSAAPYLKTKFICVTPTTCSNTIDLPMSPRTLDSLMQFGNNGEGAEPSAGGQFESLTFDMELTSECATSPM

O=C(O)/C=C\C(=O)O
active: [16] 41.1 µM
inactive: all other assays above

C[C@H]1C[C@H]2[C@@H]3CCC4=CC(=O)C=C[C@]4(C)[C@@]3(F)[C@@H](O)C[C@]2(C)[C@@]1(O)C(=O)CO
active: [5] 73.3 µM | [8] 100 µM | [14] 80.1 µM | [15] 69 µM | [16] 9.62 µM
inactive: all other assays above

C/C=C(\C)C(=O)OCC/C=C\CC
inactive: all assays above

CCC(=O)OCc1ccc(OC)cc1
active: [16] 29.7 µM
inactive: all other assays above

CNC(=C[N+](=O)[O-])NCCSCc1csc(CN(C)C)n1
inactive: all assays above

CN(C)Cc1cc(C(C)(C)C)c(O)c(C(C)(C)C)c1
active: [16] 3.41 µM | [18] 43.1 µM
inactive: all other assays above

NC(N)=Nc1nc(CSCCC(N)=NS(N)(=O)=O)cs1
inactive: all assays above

O=C(OCc1ccccc1)c1ccccc1
active: [16] 26.4 µM
inactive: all other assays above

O=C(C(=O)c1ccccc1)c1ccccc1
active: [16] 42.8 µM
inactive: all other assays above

O=C(CC(C(=O)OC1CCCCC1)S(=O)(=O)O)OC1CCCCC1 (stereo not given)
active: [16] 9.51 µM
inactive: all other assays above

OCCOCCOCCOCCOCCO
inactive: all assays above

Cc1cc2nc3c(=O)[nH]c(=O)nc-3n(C[C@H](O)[C@H](O)[C@H](O)CO)c2cc1C
active: [16] 47.2 µM
inactive: all other assays above

Clc1ccc(Sc2cc(Cl)c(Cl)cc2Cl)cc1
active: [16] 5.97 µM
inactive: all other assays above

Cc1cc(O)cc(C)c1Cl
active: [1] 79 µM | [17] 109 µM
inactive: all other assays above

COC(=O)c1ccccc1
inactive: all assays above

Oc1ccc(Cl)cc1C1CCCC1
inactive: [2] | [3] | [4] | [6] | [7] | [12] | [13] | [19]
active: [1] 33.4 µM | [5] 56.6 µM | [8] 54.7 µM | [9] 52 µM | [10] 61.3 µM | [11] 33.4 µM | [14] 53 µM | [15] 62.4 µM | [16] 7.76 µM | [17] 33.4 µM | [18] 25.6 µM | [20] 54.9 µM

COc1cccc(OC)c1C(=O)O
inactive: all assays above
